Compounds with a hit are over-represented: about 1.5% of the library has one in this group of screens.
IL2 activator – activators of IL-2; IL-2 activation reporter assay, cell-based qHTS; stimulated with anti-CD3/CD4/CD28 beads; in transgenic mouse T cells; activation, % (series mostly up to about 46 µM); 0.065% of 360,000 active; in the data active = activation above about 50%; inconclusive = mostly about 30% to 49%
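Unstimulated transgenic mouse T cells preincubated 60 min with compound, then stimulated with anti-CD3/anti-CD4-coated beads plus anti-CD28 for 18 h at 37 degrees C. IL-2 response read as EGFP and DsRed fluorescence by plate cytometry.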
uPA generation – cell surface uPA generation inhibition | cell surface uPA generation assay, qHTS | Potency, µM (doses to about 38.3 µM), actives largely listed as inhibitors | 0.31% of 330,000 active | AID 540303; active = well fitted inhibition curve with a large enough effect; inconclusive = small, poorly fitted or top-dose-only effect; inactive = no such curve, though single readings can be large or run the other way; tested in mouse RAW 264.7 cells; also: nearly all actives have a fitted effect of over 55% in size
Nrf2 ARE act – activators of Nrf2 (ARE) signaling. Potency, µM (titrated, usually from 46.1 µM), usual class: activators. 0.31% of 410,000 active. AID 624171. AREc32 ARE-luciferase reporter (MCF7-derived line), luminescence, 24 h; also: nearly all actives have a fitted effect of over 65% in size
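AREc32_Fluc, 1000 cells/well, OPTI-MEM + 5% FBS, o/n 37 deg C 5% CO2; 23 nL cpd by pin tool, 24 hr; Steady-Glo 30 min RT, luminescence.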
ALOX12 inh – blocks human arachidonate 12S-lipoxygenase | P18054 | purified 12hLO, xylenol orange hydroperoxide absorbance | Potency, µM (titrated, usually from 108 µM), usual class: inhibitors | 1.1% of 580,000 active
Target sequence (P18054 whole entry, looked up): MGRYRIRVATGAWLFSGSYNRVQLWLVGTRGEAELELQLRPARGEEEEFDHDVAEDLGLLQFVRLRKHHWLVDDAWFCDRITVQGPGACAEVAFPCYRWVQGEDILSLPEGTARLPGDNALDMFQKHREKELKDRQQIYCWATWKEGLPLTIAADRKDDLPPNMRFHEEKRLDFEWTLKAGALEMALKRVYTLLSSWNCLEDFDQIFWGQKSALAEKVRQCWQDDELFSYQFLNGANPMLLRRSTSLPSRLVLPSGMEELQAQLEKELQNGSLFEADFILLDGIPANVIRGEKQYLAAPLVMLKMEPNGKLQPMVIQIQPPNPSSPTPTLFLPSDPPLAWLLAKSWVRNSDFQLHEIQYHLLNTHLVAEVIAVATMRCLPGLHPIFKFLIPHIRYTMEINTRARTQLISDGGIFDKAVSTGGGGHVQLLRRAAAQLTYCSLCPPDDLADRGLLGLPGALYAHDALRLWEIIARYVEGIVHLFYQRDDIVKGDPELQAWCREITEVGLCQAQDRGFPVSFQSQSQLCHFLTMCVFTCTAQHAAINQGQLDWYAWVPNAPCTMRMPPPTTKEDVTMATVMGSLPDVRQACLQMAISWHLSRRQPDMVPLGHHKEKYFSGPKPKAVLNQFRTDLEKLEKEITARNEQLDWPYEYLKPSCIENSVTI
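Purified human 12hLO (150 nM final) in 25 mM Hepes, 0.01% Triton X-100, pH 7.0 was preincubated 15 min at room temperature with compound. Then 40 uM arachidonic acid was added, 30 min. Hydroperoxide was read by Fe-XO absorbance ratio 573/405 nm.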
a7 integrin act – activators of alpha7 integrin expression for muscular dystrophy; alpha7betagal myoblasts, beta-gal FDG fluorescence, 48 h; Potency, µM (titrated, usually from 38.3 µM), most hits filed as activators; 0.064% of 350,000 active; AID 624291; also: nearly all actives have a fitted effect of over 60% in size
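alpha7betagal+/- myoblasts (passage 13, 250/well) treated 48 h at 37C with compounds at 1:260 dilution of DMSO stock. Lysed, then beta-galactosidase activity read as FDG fluorescence (ex 480/em 540) after 30 min, with pre-read for autofluorescence.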
Of the large screens only hits and unclear results are named; the others gave an inactive call; ! = repeats disagree. Unless noted, calls follow the shape of the dose curve; as a rule, active = well fitted curve in the direction sought with a large enough effect; inconclusive = small, poorly fitted or top-dose-only effect, or another doubt; inactive = no such curve, though single readings can be large; an effect the other way counts as inactive or inconclusive.

S=c1[nH]nc(-c2ccc(Cl)cc2Cl)n1-c1ccc(Cl)cc1	ALOX12 inh 12.6µM
S=c1[nH]c(-c2ccccc2)cn1/N=C/c1cccnc1	ALOX12 inh inconclusive
CCn1c(-c2sc(-c3ccccc3)nc2C)n[nH]c1=S	ALOX12 inh 44.7µM
Cc1[nH]n(-c2ccc(Br)cc2)c(=O)c1/C=N/NC(=O)c1ccccc1	uPA generation 6.31µM
COc1cc(N=Nc2ccc(Br)cc2)cc(C=O)c1O	ALOX12 inh 3.16µM (no result: uPA generation)
Cc1ccc(C(=O)O)cc1N1C(=O)c2cccc3c([N+](=O)[O-])ccc(c23)C1=O	uPA generation inconclusive, Nrf2 ARE act inconclusive, ALOX12 inh 5.01µM
O=C1c2ccccc2C(=O)c2c(O)ccc(O)c21	none (no result: IL2 activator, uPA generation, Nrf2 ARE act, a7 integrin act)
Nc1nc2c(s1)C(c1ccccc1Cl)CC(=O)N2 (configuration not stated)	ALOX12 inh 20µM (no result: IL2 activator, uPA generation, Nrf2 ARE act, a7 integrin act)
CC(C)CCn1nc(C(=O)OCC#N)c2ccccc2c1=O	none (no result: IL2 activator, uPA generation, Nrf2 ARE act, a7 integrin act)
CCOc1ccc(N=Cc2ccc(N(C)C)cc2)cc1	none (no result: IL2 activator, uPA generation, Nrf2 ARE act, a7 integrin act)
O=C(Nc1nnc(-c2ccccc2SCc2ccccc2)s1)Nc1ccccc1F	none (no result: ALOX12 inh)
O=C1NN(c2cccc(Br)c2)C(=O)/C1=C\c1ccc(O)cc1	ALOX12 inh 15.8µM
Cc1nc(-c2ccc(F)cc2)n(Cc2nc(-c3ccc(OC(C)C)cc3)oc2C)c(=O)c1CCO	none (no result: IL2 activator, uPA generation, Nrf2 ARE act, a7 integrin act)
NC(=O)c1ccccc1N/C=C/C(=O)c1ccco1	Nrf2 ARE act inconclusive
CCOc1cccc(CNc2ncncc2-c2nc(-c3ccccc3)no2)c1	none (no result: IL2 activator, uPA generation, Nrf2 ARE act, a7 integrin act)
Cc1ccccc1CN(C)C1CCN(C)CC1	none
Cc1ccc(-n2nc3ccc(NC(=S)NC(=O)/C=C/c4ccco4)cc3n2)cc1	ALOX12 inh inconclusive
Cc1ccccc1NC(=S)NC(=O)/C=C/c1ccco1	Nrf2 ARE act 17.8µM
S=c1[nH]nc(-c2ccc(Cl)cc2)n1-c1ccc2c(c1)OCCO2	ALOX12 inh inconclusive
CN(Cc1ccccc1)C(=O)c1ccc(OCc2ccccc2)cc1	none (no result: IL2 activator, uPA generation, Nrf2 ARE act, a7 integrin act)
O=C1c2ccccc2C(=O)c2c(O)c(O)cc(O)c21	ALOX12 inh 31.6µM! (no result: a7 integrin act)
CCCCCCCn1c(NCCCO)nc2c1c(=O)[nH]c(=O)n2C	none (no result: IL2 activator, uPA generation, Nrf2 ARE act, a7 integrin act)
O=C(NC1CC2CC1C1CCCC21)c1ccc(Cl)nc1 (configuration not stated)	none (no result: IL2 activator, uPA generation, Nrf2 ARE act, a7 integrin act)
Nc1nc2c(s1)C(c1c(Cl)cccc1Cl)CC(=O)N2 (configuration not stated)	ALOX12 inh 14.1µM (no result: IL2 activator, uPA generation, Nrf2 ARE act, a7 integrin act)
CCC/C=N/Nc1nc2ccccc2s1	ALOX12 inh 39.8µM
Cc1ccc(C(=O)NC2(O)C(=O)c3ccccc3C2=O)cc1C	ALOX12 inh 20µM
N#CC(C#N)=C1NC(N)=C(C#N)C(c2ccccc2)=C1C#N	ALOX12 inh 6.31µM (no result: IL2 activator, uPA generation, Nrf2 ARE act, a7 integrin act)
CCCNC(=O)N1CCC(Cn2c(C)cnc2C2CCOCC2)CC1	none (no result: IL2 activator, uPA generation, Nrf2 ARE act, a7 integrin act)
CC(C)CCC(C)NC(=O)CCCNC(N)=O (configuration not stated)	none (no result: IL2 activator, uPA generation, Nrf2 ARE act, a7 integrin act)
Cc1[nH]n(-c2ccccc2)c(=O)c1/C=N/NC(=O)c1ccc(O)cc1O	none (no result: ALOX12 inh)
Cc1ccc(N/N=C(\C#N)C(N)=S)cc1C	ALOX12 inh 2µM
O=S1(=O)N[C@@H](CC2CCCCC2)COc2cc(Br)ccc21	uPA generation 1.58µM
Cc1ccc(Oc2cc([N+](=O)[O-])cc3c2C(=O)Nc2ccccc2O3)cc1	IL2 activator 72.3
CCS(=O)(=O)N1CCN(C(C)CCc2ccccc2)CC1 (configuration not stated)	ALOX12 inh inconclusive
O=C(/C=C/c1ccco1)NCc1ccc(F)cc1	Nrf2 ARE act inconclusive, ALOX12 inh 31.6µM
O=C(OCn1ncc(Cl)c(Cl)c1=O)c1ccc(C(F)(F)F)cc1	Nrf2 ARE act 10µM
COc1ccc(C(=O)Oc2ccc3c(-c4ccc(OC)cc4)cc(=O)oc3c2)cc1	none (no result: IL2 activator, uPA generation, Nrf2 ARE act, a7 integrin act)
COc1cccc(C(=O)Oc2c(Br)cc(Br)cc2/C=N/NC(=O)c2cc(C)[nH]n2)c1	uPA generation 3.98µM
Cc1ccc(-c2cc3cccc[n+]3cc2-c2ccc(C)cc2)cc1	uPA generation 10µM
O=C(O)c1ccc(/C=N/n2cc(-c3ccccc3)[nH]c2=S)cc1	ALOX12 inh 44.7µM
O=C(Nc1cnc(-c2ccc(C(F)(F)F)cc2)nc1)C1CCOC1 (configuration not stated)	none (no result: IL2 activator, uPA generation, Nrf2 ARE act, a7 integrin act)
COc1ccc(-c2cc(=O)oc3c(O)c(O)ccc23)cc1	ALOX12 inh 1.12µM, a7 integrin act inconclusive
CCC(C)NC(=O)C(=O)N1CCN(c2nc(C)c3c(c2C#N)CCCC3)CC1 (configuration not stated)	none (no result: IL2 activator, uPA generation, Nrf2 ARE act, a7 integrin act)
CSc1nc2c(c(=O)[nH]1)C(c1ccccc1Cl)CC(=O)N2 (configuration not stated)	none
COc1ccc(NC(=O)/C(C#N)=C/c2c(C)nn(-c3ccc(F)cc3)c2Cl)cc1OC	uPA generation inconclusive, Nrf2 ARE act 15.8µM, ALOX12 inh inconclusive
c1ccc(-c2cccc(-n3ccnc3-c3cc4n(n3)CCCNC4)c2)nc1	none (no result: IL2 activator, uPA generation, Nrf2 ARE act, a7 integrin act)
O=C(/C=C/Nc1ccccc1C(F)(F)F)c1ccco1	Nrf2 ARE act 1.78µM, ALOX12 inh inconclusive, a7 integrin act inconclusive
CN(C)S(=O)(=O)CCCN1CCC2(CC1)NC(=O)CC2C(=O)O (configuration not stated)	none (no result: IL2 activator, uPA generation, Nrf2 ARE act, a7 integrin act)
Cn1c(-c2csc(-c3ccccc3)n2)n[nH]c1=S	ALOX12 inh 31.6µM
CN1CCc2cccc3c2[C@H]1Cc1ccc(O)c(O)c1-3	uPA generation inconclusive, ALOX12 inh 1.44µM! (no result: a7 integrin act)
